Results on four molecules are retold here after PubChem BioAssay (NCATS).

Assay [1] in a line: AP1 Signaling Pathway (AID 357).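 Note: ME-180 reporter cells stimulated with EGF at its EC50 level; % is set by controls: 0 for no effect and ±100 for the full control effect.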 To be noted: ME-180 AP-1-bla reporter, EGF-induced, beta-lactamase ratio, 5 h. The method in brief: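 In this screen, ME-180 cells in Opti-MEM with 0.5% dialyzed FBS received EC50 EGF and compound titrations for 5 h. AP-1 reporter beta-lactamase was detected via CCF4 ratio, giving AC50 for positive and negative modulators.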
Assay [2] concerns the target Cytochrome P450 1A2 (Homo sapiens) (UniProt P05177). The assay is described as follows: p450-cyp1a2 (AID 410; calls by dose curve; note: potency is the fitted concentration of half-maximal effect;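 for activity change, negative = inhibition: -100% = full effect of reference inhibitor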). To be noted: recombinant CYP1A2, luciferin-ME demethylation, luminescence; series mostly up to 57 µM. Put shortly: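 Luminescent readout of luciferin formed from Luciferin-ME by human CYP1A2; data normalized against complete inhibition by 57 uM furafylline. Enzyme 20nM, substrate 100uM at Km, 100mM KPO4 buffer, 60 min reaction at room temperature.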

Assay [3] can be described thus: NFAT Signaling Pathway (AID 444).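 Note: carbachol stimulus at about its EC50 of 1 µM final; % is set by controls: 0 for no effect and ±100 for the full control effect.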 To be noted: Jurkat NFAT-bla M1, carbachol, beta-lactamase ratio, 5 h. The method in brief: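 Jurkat cells with NFAT-driven β-lactamase reporter and co-expressed M1 receptor, stimulated with carbachol (final 1 uM, ~EC50), compound titration, 5 h at 37 °C. CCF4 loaded 1 h at RT; 460/530 nm ratio gave %activity and AC50.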
A short description of assay [4]: Stat Signaling Pathway (AID 446).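 Note: ME-180 cervical cancer cells given 40 pM IL-6 alongside compound; SIE-controlled beta-lactamase reporter measured as 460/530 nm FRET emission ratio; % is set by controls: 0 for no effect and ±100 for the full control effect.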 To be noted: ME-180 SIE beta-lactamase reporter, IL-6 stimulated, 5 h. Put shortly:
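Screening format detects activators and inhibitors alike: ME-180 SIE-bla cells stimulated at 40 pM IL-6 for 5 hrs with compound, then dual-emission beta-lactamase read at 405 nm excitation.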

Assay [5] concerns the target Glucocorticoid receptor (Homo sapiens) (UniProt P04150). Briefly: GR-GFP Redistribution (AID 450;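 active = compounds whose dose series gives a full or clear partial fitted curve of increased nuclear translocation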; note: potency is the fitted concentration of half-maximal effect). To be noted: U2OS GR-GFP nuclear translocation, laser cytometry, 2 h.
For assay [6] the target is unchanged. Briefly: GR-EFC Redistribution (AID 451; calls by dose curve; note: potency is the fitted concentration of half-maximal effect). Conditions: CHO-K1 GR-EFC translocation, beta-gal luminescence, 2 h. Put shortly: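 CHO-K1 cells expressing nuclear EA and GR-ED fragments of b-gal; compounds titrated up to 46 uM final, 2 h at 37 C. GR nuclear translocation read as complemented b-gal luminescence after 1 h RT detection.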
Assay [7] has as its target Mitogen-activated protein kinase 10 (Mus musculus) (UniProt Q61831). Briefly: JNK3 AlphaScreen Assay (AID 530).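 Note: kinase came from lysate of stimulated human HepG2 cells; signal reports phosphorylation of biotinylated GST-cJun 1-79 at Ser73 with 10 µM ATP; % is set by controls: 0 for no effect and ±100 for the full control effect.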 Conditions: JNK3 lysate, c-Jun phosphorylation; series mostly up to 57.1 µM. The method in brief: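 Pre-activated (IL-1β/TNFα) JNK3 in HepG2 lysates phosphorylates biotin-GST-cJun(1-79), 10 uM ATP; anti-phospho-cJun(Ser73) AlphaScreen read at room temperature, pH 7.6 Tris buffer. Compounds pre-incubated 15 min as titrations.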
Background: Bead proximity is the source of the signal in Alpha formats.

For assay [8], the target named is 3',5'-cyclic-AMP phosphodiesterase 4B (Homo sapiens) (UniProt Q07343). The assay is described as follows: qHTS Assay for Inhibitors of PDE-IV (AID 607; active = well fitted activation curve with a large enough effect in the main read-out, with a control signal flat, not every such curve was filed as active; note: % of control where 0% means no effect). Conditions: HEK293 ACTOne CNG channel cells, membrane potential fluorescence; series mostly up to 22.9 µM. Put shortly:
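The readout is membrane depolarisation from a cAMP-sensing CNG channel, detected with a potential dye at ex 535/em 590. Cells were HEK293-derived (endogenous PDE-IV) at 1000 cells/well, titrated up to 22.9 uM final.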
A general note: qHTS replaces the single test concentration by a dilution series.

Assay [9] concerns the target Guanine nucleotide-binding protein G(i) subunit alpha-1 (Homo sapiens) (UniProt P63096). Briefly: qHTS Assay for Inhibitors of RGS12 GoLoco Motif Activity (Green Fluorophore) (AID 879; active = well fitted curve in the direction sought with a large enough effect; an effect the other way counts as inactive or inconclusive;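 note: 0% = labeled peptide with Gαi1 and full inhibition = labeled peptide alone without protein; negative values mean loss of peptide binding seen as reduced polarization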). To be noted: Galphai1/FITC-RGS12 GoLoco peptide, fluorescence polarization; series mostly up to 57.1 µM. The method in brief:
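Fluorescence polarization assay: 50 nM Gαi1 with 10 nM FITC-labeled RGS12 GoLoco peptide in 10 mM Tris pH 7.5, 150 mM NaCl, 0.1 mM GDP, 0.05% NP40, 10 min at room temperature with compound.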

Assay [10] addresses Pyruvate kinase (Leishmania mexicana) (UniProt Q27686). Briefly: qHTS Validation Assay for Inhibitors of Leishmania Mexicana Pyruvate Kinase (AID 945; active = well fitted curve in the direction sought with a large enough effect; an effect the other way counts as inactive or inconclusive;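 note: 0% = DMSO only neutral control wells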). Conditions: purified L. mexicana pyruvate kinase, enzyme activity, E451W mutant enzyme; series mostly up to 57.5 µM. The method in brief: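 The enzyme is a highly purified E451W mutant of LmPYK used at 0.2 nM. It converts 0.5 mM PEP and 0.1 mM ADP over 1 h at room temperature; product ATP is quantified by luciferase luminescence relative to DMSO controls.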

Assay [11] concerns the target Pyruvate kinase PKM (Homo sapiens) (UniProt P14618). The assay is described as follows: qHTS Assay for Activators of Human Muscle Pyruvate Kinase (AID 954; active = well fitted curve in the direction sought with a large enough effect, not every such curve was filed as active;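 note: 0% = uninhibited enzyme and -100% = no enzyme or full thiadiazolimine inhibition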). To be noted: purified human muscle pyruvate kinase, luciferase-coupled luminescence, 1 h; series mostly up to 57.5 µM. The method in brief: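 Reaction: 0.1 nM purified PKM2 with 0.5 mM phosphoenolpyruvate and 0.1 mM ADP, room temperature, 1 h. Readout: luciferase-based ATP luminescence after stop reagent. Activators judged against a 0.3 nM enzyme column.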

Assay [12] addresses alpha-glucosidase (Oryza sativa, rice) (UniProt Q653V4). The assay is described as follows: Counterscreen for Glucocerebrosidase Inhibitors: qHTS Assay for Rice alpha-Glucosidase at pH 5.0 (AID 997; active = well fitted curve in the direction sought with a large enough effect; an effect the other way counts as inactive or inconclusive;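 note: 0% = full activity with enzyme and -100% = basal without enzyme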). Conditions: rice alpha-glucosidase enzyme activity; series mostly up to 76.9 µM. The method in brief: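 Rice alpha-glucosidase (4 nM final) with 400 uM 4-methylumbelliferyl-alpha-D-glucopyranoside in citrate buffer pH 5.0, 20 min at room temperature, stopped at pH 10; fluorescence 365/440 nm, compounds 0.7 nM–77 uM, AC50 from Hill fits.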
Background: A counterscreen serves to expose hits that act by an unwanted route or on another target.

Assay [13] in a line: qHTS Assay for Lipid Storage Modulators (AID 1519; calls by dose curve). Conditions: Drosophila S3 cells, BODIPY lipid droplet/cell ratio, laser cytometry, cells loaded with oleic acid; for activity change, negative = inhibition: at 25.7 µM (top of the series). The method in brief:
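Cells seeded at 5,000 per well were treated with compounds over a concentration series and loaded with oleic acid (400 uM, as added). Lipid droplet fluorescence (488 nm excitation, 500-530 nm channel) was read by laser-scanning cytometry and normalized to 20 uM Triacsin C.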

The target in assay [14] is Ubiquitin carboxyl-terminal hydrolase 1 (Homo sapiens) (UniProt O94782). The assay is described as follows: Inhibitors of USP1/UAF1: Pilot qHTS (AID 504865; active = well fitted curve in the direction sought with a large enough effect; an effect the other way counts as inactive or inconclusive;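 note: rhodamine fluorescence freed from ubiquitin-rhodamine substrate followed over time; top concentration of the series differs between compounds; % is set by controls: 0 for no effect and ±100 for the full control effect; nearly all actives have a fitted effect of over 35% in size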). Conditions: purified USP1/UAF1, Ub-rhodamine cleavage fluorescence; series mostly up to 54.9 µM. The method in brief:
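Enzyme-free wells gave the negative control, while test wells held 1nM USP1/UAF1 preincubated with compound for 15 min at room temperature. Ub-Rho at 150nM final started the reaction, and fluorescence at 480/540 nm was recorded kinetically.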

For assay [15], the target named is ATP-dependent 6-phosphofructokinase (Trypanosoma brucei brucei) (UniProt O15648). Briefly: qHTS Assay to Find Inhibitors of T. brucei phosphofructokinase: hit validation (AID 492961; active = well fitted curve in the direction sought with a large enough effect; an effect the other way counts as inactive or inconclusive). To be noted: T. brucei PFK, ADP-Glo luminescence; series mostly up to 24.3 µM. Put shortly: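 Inhibition of parasite PFK is measured as reduced ADP formation, quantified via luciferase after ATP depletion. Assay used 0.1 mM ATP, 0.5 mM F6P, 1.25 nM enzyme, 45 min incubation.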
Sequence of ATP-dependent 6-phosphofructokinase (Trypanosoma brucei brucei) (O15648 whole entry, looked up): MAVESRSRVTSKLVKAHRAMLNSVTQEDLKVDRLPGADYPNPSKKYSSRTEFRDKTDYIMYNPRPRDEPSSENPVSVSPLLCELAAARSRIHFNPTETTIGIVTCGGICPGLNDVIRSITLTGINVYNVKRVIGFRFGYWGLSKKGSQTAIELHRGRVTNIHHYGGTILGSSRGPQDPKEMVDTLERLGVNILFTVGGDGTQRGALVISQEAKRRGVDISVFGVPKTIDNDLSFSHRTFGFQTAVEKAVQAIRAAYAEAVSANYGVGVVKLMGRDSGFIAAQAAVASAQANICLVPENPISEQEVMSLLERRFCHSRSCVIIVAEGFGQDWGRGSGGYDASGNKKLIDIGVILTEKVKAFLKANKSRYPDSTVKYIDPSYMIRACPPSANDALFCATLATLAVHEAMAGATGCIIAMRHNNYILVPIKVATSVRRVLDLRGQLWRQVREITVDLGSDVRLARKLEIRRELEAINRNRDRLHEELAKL

Assay [16] addresses Luciferin 4-monooxygenase (Photinus pyralis) (UniProt P08659). Briefly: Biochemical firefly luciferase enzyme assay for NPC (AID 624030; active = well fitted curve in the direction sought with a large enough effect; an effect the other way counts as inactive or inconclusive;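 note: purified P. pyralis luciferase at 10 nM with luciferin and ATP substrate; 0% = DMSO and -100% = full luciferase inhibition by PTC124 control; nearly all actives have a fitted effect of over 70% in size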). Conditions: purified P. pyralis luciferase, luminescence, 5 min; series mostly up to 58.6 µM. The method in brief:
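Purified P. pyralis luciferase at 10 nM in 50 mM Tris Acetate (final), luminescence read within 5 minutes of enzyme addition to compounds. Activity normalised to PTC124 versus DMSO; concentration-response curves classed by r2, magnitude and activity.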

Assay [17] in a line: qHTS profiling for inhibitors of Plasmodium falciparum proliferation (AID 504749; active = well fitted curve in the direction sought with a large enough effect; an effect the other way counts as inactive or inconclusive; note: potency is the fitted concentration of half-maximal effect;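 for activity, negative = inhibition: 0% = DMSO vehicle and full inhibition = artemisinin control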; for all read-outs here: nearly all actives have a fitted effect of over 60% in size). Conditions: P. falciparum in erythrocytes, SYBR Green DNA, 72 h; for activity, negative = inhibition: at 28.7 µM (top of the series). The method in brief: (§1)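 P. falciparum-infected erythrocytes (0.3% parasitemia, 2.5% hematocrit) incubated with compound 72 h at 37 C, 5% CO2. Parasite DNA detected by SYBR Green after lysis, overnight at room temperature; normalised to 0.29 uM artemisinin and DMSO.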

A further assay has as its system AS120. Described as above. To be noted: P. falciparum in erythrocytes, SYBR Green DNA, 72 h; series mostly up to 28.7 µM. The method in brief:
as §1

For the next assay, the system named is CP238. Described as above. To be noted: P. falciparum in erythrocytes, SYBR Green DNA, 72 h; series mostly up to 12.8 µM. Put shortly: as §1
The next assay has as its system FAB9. The description is as above. To be noted: P. falciparum in erythrocytes, SYBR Green DNA, 72 h; series mostly up to 12.8 µM. Put shortly:
as §1

Setting [18] is: measured here: cell count channel max response.
Where [19] appears, read: measured here: lipid channel max response.

Where “and” joins values, the source holds several entries; their conditions need not be identical. Equal values may be shown once. Inconclusive results are not listed. Calls of active or inactive are those of the source. Unless noted, calls come from the whole dose curve; as a rule, active = well fitted curve in either direction with a large enough effect (not every such curve was filed as active); inconclusive = small, poorly fitted or top-dose-only effect, or another doubt; inactive = flat fitted curve, though single readings scatter.

Sequence of Pyruvate kinase (Leishmania mexicana) (Q27686 2-499 E452W): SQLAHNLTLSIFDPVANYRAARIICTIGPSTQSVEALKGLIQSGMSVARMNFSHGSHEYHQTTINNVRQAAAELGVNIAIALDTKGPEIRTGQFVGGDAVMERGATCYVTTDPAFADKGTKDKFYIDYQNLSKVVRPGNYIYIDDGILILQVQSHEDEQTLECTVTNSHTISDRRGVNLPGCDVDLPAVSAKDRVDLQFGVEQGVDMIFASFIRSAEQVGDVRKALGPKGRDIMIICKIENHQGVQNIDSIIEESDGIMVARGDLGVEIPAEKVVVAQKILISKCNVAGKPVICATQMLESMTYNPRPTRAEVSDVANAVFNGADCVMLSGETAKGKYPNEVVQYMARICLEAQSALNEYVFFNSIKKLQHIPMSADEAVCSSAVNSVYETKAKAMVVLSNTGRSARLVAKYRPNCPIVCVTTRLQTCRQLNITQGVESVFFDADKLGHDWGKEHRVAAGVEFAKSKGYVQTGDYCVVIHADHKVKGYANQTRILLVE
Sequence of Pyruvate kinase PKM (Homo sapiens) (P14618 whole entry, looked up): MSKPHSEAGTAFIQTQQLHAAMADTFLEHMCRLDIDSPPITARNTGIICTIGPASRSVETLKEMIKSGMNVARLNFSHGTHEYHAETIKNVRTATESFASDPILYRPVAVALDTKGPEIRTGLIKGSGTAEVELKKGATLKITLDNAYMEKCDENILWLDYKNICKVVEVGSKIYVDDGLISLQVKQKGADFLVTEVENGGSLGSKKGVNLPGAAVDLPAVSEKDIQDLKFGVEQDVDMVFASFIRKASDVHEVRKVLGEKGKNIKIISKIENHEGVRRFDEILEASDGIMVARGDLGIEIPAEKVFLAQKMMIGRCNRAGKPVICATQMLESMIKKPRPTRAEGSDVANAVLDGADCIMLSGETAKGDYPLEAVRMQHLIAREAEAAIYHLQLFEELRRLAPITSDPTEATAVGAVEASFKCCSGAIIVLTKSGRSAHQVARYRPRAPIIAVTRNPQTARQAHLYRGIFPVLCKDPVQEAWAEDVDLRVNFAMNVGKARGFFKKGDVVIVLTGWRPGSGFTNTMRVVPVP
Sequence of 3',5'-cyclic-AMP phosphodiesterase 4B (Homo sapiens) (Q07343 whole entry, looked up): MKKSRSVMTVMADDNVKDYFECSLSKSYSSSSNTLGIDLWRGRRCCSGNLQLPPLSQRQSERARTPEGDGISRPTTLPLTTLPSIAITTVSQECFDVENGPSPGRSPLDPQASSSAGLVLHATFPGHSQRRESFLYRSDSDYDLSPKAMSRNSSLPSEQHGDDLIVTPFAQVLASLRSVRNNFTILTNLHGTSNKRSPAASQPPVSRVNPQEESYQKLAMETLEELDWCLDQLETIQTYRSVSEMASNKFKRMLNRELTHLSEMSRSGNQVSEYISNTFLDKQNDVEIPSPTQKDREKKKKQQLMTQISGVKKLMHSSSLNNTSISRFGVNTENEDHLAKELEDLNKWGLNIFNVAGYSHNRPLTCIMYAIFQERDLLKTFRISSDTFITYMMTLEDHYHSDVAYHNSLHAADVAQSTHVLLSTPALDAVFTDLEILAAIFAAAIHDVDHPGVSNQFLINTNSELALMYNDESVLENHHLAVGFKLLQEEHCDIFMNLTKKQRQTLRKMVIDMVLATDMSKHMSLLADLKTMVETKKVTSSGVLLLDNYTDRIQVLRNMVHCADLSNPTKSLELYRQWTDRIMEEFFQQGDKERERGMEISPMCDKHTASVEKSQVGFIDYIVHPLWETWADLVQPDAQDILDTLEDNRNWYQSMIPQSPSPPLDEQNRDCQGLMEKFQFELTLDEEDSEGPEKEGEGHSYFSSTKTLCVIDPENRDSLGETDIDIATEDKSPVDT
Sequence of Guanine nucleotide-binding protein G(i) subunit alpha-1 (Homo sapiens) (P63096 whole entry, looked up): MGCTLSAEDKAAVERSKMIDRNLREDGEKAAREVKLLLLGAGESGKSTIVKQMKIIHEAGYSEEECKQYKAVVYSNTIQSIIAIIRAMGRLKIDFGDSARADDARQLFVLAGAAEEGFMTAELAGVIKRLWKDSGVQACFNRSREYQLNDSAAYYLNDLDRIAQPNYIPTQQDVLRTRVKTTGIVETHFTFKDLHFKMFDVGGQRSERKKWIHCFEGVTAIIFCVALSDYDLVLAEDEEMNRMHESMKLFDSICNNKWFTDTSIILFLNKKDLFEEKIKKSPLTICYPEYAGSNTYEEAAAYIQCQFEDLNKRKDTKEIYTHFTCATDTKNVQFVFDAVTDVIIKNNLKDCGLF
Sequence of Glucocorticoid receptor (Homo sapiens) (P04150 whole entry, looked up, the tested form may be a part): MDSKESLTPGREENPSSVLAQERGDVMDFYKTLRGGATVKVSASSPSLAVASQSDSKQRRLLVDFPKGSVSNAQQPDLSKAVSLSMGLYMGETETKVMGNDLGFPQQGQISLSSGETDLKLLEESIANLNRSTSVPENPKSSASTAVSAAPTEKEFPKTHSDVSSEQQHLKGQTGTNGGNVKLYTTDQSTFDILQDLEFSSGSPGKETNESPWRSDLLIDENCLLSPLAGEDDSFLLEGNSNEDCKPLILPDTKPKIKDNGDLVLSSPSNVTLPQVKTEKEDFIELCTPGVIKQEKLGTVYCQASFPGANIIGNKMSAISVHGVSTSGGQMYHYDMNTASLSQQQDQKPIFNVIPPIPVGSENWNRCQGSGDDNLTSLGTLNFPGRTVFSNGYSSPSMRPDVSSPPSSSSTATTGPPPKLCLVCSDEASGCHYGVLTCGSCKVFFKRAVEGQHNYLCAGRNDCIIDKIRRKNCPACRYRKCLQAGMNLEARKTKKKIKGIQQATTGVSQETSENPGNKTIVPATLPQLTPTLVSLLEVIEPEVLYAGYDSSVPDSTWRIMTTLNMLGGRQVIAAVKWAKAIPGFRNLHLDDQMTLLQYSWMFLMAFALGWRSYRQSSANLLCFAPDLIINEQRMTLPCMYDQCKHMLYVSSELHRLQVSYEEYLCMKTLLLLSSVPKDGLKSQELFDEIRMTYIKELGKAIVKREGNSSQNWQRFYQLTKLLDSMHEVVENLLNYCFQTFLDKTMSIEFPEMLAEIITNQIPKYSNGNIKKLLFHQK
Sequence of Cytochrome P450 1A2 (Homo sapiens) (P05177 whole entry, looked up): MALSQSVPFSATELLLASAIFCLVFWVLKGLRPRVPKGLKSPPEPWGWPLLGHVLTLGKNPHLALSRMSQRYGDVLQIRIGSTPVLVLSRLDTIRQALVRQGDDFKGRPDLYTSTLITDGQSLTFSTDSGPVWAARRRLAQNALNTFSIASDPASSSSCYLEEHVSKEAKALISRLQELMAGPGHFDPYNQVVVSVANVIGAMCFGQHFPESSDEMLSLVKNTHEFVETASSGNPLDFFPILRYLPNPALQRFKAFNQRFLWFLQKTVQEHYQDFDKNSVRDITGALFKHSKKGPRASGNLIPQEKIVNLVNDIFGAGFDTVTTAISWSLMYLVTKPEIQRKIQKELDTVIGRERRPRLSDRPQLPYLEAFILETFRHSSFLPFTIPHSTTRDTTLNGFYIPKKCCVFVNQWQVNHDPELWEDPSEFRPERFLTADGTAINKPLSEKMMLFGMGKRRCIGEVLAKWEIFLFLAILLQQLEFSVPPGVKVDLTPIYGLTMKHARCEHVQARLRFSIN
Sequence of Ubiquitin carboxyl-terminal hydrolase 1 (Homo sapiens) (O94782 whole entry, looked up): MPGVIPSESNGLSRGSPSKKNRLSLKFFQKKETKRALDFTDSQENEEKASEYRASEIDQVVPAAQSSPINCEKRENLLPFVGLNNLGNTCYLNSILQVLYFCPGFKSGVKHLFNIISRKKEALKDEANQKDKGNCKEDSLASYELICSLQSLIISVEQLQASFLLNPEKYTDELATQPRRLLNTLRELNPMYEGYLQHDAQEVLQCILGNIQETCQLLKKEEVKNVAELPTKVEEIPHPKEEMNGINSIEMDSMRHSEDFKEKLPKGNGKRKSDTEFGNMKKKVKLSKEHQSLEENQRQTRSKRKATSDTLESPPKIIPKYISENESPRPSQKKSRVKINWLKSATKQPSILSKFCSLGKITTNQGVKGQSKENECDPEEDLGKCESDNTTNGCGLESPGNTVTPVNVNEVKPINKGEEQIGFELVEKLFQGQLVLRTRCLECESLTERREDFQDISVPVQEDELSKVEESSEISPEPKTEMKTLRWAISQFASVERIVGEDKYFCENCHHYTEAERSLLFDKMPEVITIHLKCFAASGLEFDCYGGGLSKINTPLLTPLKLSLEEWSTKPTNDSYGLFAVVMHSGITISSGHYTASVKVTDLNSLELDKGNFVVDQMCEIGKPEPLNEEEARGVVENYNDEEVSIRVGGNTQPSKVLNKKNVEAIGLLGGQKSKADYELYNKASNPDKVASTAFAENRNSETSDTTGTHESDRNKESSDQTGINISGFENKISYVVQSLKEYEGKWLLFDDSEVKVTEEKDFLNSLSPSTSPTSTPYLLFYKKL

`COc1cc(=O)n(C)c2c(OC[C@@H](O)C(C)(C)O)cccc12`: the activity change, negative = inhibition in [1] (at 17.2 µM (top of the series)) is 11.5% (inactive); in assay [1] (at 38 µM (top of the series)) it was 3.48% (inactive); in assay [3] (at 17.2 µM (top of the series)), 1.64% (inactive); in [3] (at 38 µM (top of the series)), 5.18% (inactive); in assay [13], -2.03% (inactive). Besides, the Potency was 20 µM (active) and 12.6 µM (active) in assay [2]; > 46 µM (inactive) and > 20.6 µM (inactive) in [5]; > 46 µM (inactive) and > 20.6 µM (inactive) in [6]. For the same molecule, the values for the activity, negative = inhibition in [4] (at 17.2 µM (top of the series)) and in assay [4] (at 38 µM (top of the series)) were -4.39% (inactive) and 1.34% (inactive), respectively. Further, the Potency entry in [7], in assay [8], in assay [9] and in assay [14] was “inactive” throughout. For the same molecule, the call in assay [10], in assay [11] and in [12] was inactive. Besides, the max response is -7.54% in assay [13] (setting [18]) and -18.8% in [13] (setting [19]).
With `CC(C)NC[C@H](O)c1cc(O)cc(O)c1`, the activity change, negative = inhibition in assay [1] (at 17.2 µM (top of the series)) is -17.9% (inactive); in assay [1] (at 38 µM (top of the series)) it was -18.1% (inactive); in assay [3] (at 17.2 µM (top of the series)), -4.38% (inactive); in [3] (at 38 µM (top of the series)), 2.58% (inactive); in assay [13], -2.07% (inactive). The Potency result (in [2]; in assay [7]; in assay [8]; in assay [9]; in the assay on AS120; in the assay with CP238) was “inactive” in each case. Further, the Potency result in the assay with FAB9 is “inactive”. The activity, negative = inhibition in assay [4] (at 7.69 µM (top of the series) unless noted) was 14.6% [at 17.2 µM] (inactive); in [17] (parasite line A), 15.2% (inactive); in assay [17] (parasite line B), 4.36% (inactive). In addition, the outcome in assay [10], in assay [11], in assay [12], in [15] and in assay [16] was inactive. In addition, the max response in [13] (setting [18]) worked out at 14.3%; in assay [13] (setting [19]) it was 12.4%.
On to `C[C@@](N)(Cc1ccc(O)c(O)c1)C(=O)O`, for which the activity change, negative = inhibition is 0.401% (inactive) in assay [1] (at 17.2 µM (top of the series)); 5.17% (inactive) and -4.03% (inactive) in [1] (at 38 µM (top of the series)); -8.05% (inactive) in assay [3] (at 17.2 µM (top of the series)); 7.56% (inactive) and -10% (inactive) in assay [3] (at 38 µM (top of the series)); -1.42% (inactive) in assay [13]. Further, the Potency entry in assay [2], in assay [7], in assay [8], in assay [9] and in assay [14] was “inactive” in each case. Moreover, the activity, negative = inhibition was 0.151% (inactive) in assay [4] (at 17.2 µM (top of the series)); -17.9% (inactive) and -0.208% (inactive) in assay [4] (at 38 µM (top of the series)). Besides, the outcome in [10], in assay [11] and in [12] was inactive. Further, the max response in [13] (setting [18]) was 6.8%; in assay [13] (setting [19]) it was -7.65%.
For the molecule `C[C@@H](CCc1ccccc1)NC[C@H](O)c1ccc(O)c(C(N)=O)c1`, the activity change, negative = inhibition is 10.2% (inactive) in [1] (at 17.2 µM (top of the series)); 8.69% (inactive) in [1] (at 38 µM (top of the series)); -19.2% (inactive) in [3] (at 17.2 µM (top of the series)); -1.34% (inactive) in assay [3] (at 38 µM (top of the series)); -1.75% (inactive) in assay [13]. In addition, the Potency result (in [2]; in assay [7]; in assay [8]; in assay [9]; in assay [14]; in the assay on AS120) was “inactive” throughout. The Potency entry in the assay on CP238 and in the assay with FAB9 was “inactive” throughout. For the same molecule, the activity, negative = inhibition in assay [4] (at 17.2 µM (top of the series)) is -0.55% (inactive); in [4] (at 38 µM (top of the series)) it was 4.03% (inactive). Also, the Potency in [5] is > 46 µM (inactive) and > 20.6 µM (inactive); in [6] it was > 46 µM (inactive) and > 20.6 µM (inactive); in assay [17] (parasite line B), 10 µM (active). Besides, the result in [10], in assay [11], in assay [12], in assay [15] and in [16] was inactive. In addition, the max response in assay [13] (setting [18]) was -10.3%; in assay [13] (setting [19]) it was -13.3%.
